Among the test systems are NCI-H23 lung; NCI-H226 lung; NCI-H322M lung; HOP-62 NSCLC; NCI-H460 lung; NCI-H522 lung; A549/ATCC NSCLC; 786-0 renal; COLO 205 colon; DU-145 prostate; K-562 leukemia; MALME-3M melanoma; MDA-MB-231 breast; RXF 393 renal; SF-268 CNS; SF-295 CNS; SF-539 CNS; UACC-257 melanoma; M14 melanoma.
Common to all, as to experiment: NCI-60 one-dose screen, 48 h (100 = growth as untreated, 0 = no growth, -100 = all killed)
Common to all, as to details: 10 µM unless noted

The structures appear in SMILES notation. Compounds without any hit were thinned out: in the full panel of roughly 83,000, 20% have a hit.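 A percent growth of 40 corresponds to 60% growth inhibition; 0 means no net growth; -100 means all cells died. Active threshold: below 10.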 A number with no mark means an inactive call. The source made the active and inactive calls.

Data on eight compounds can be found in PubChem BioAssay (NCI).

On to `C=CCCCCOc1cccc(/C=C2\N=C3SCCCN3C2=O)c1`, for which the growth in the experiment with NCI-H23 lung was 102%; in the experiment with NCI-H226 lung, 94.3%; with NCI-H322M lung it was 84.6%; with HOP-62 NSCLC it was 94.5%; in the experiment with NCI-H460 lung, 103%; in the experiment on NCI-H522 lung, 83.3%. Besides, the growth was 93.2% in the experiment with A549/ATCC NSCLC; 95% in the experiment with 786-0 renal; 101% in the experiment with COLO 205 colon; 108% in the experiment with DU-145 prostate; 91.5% in the experiment on K-562 leukemia; 115% in the experiment with MALME-3M melanoma. The growth was 88.6% in the experiment with MDA-MB-231 breast; 114% with RXF 393 renal; 110% with SF-268 CNS; 96% in the experiment on SF-295 CNS; 104% in the experiment with SF-539 CNS; 112% in the experiment on UACC-257 melanoma. In the experiment with M14 melanoma, the growth is 103%.

As for `CC(C)c1ccc(-c2cnc3nonc3n2)cc1`, the growth with NCI-H23 lung was 56.2%; with NCI-H226 lung, 77.5%; in the experiment on NCI-H322M lung it was 65.8%; in the experiment with HOP-62 NSCLC, 57.7%; in the experiment on NCI-H460 lung, 70.5%; in the experiment with NCI-H522 lung, 20%. In addition, the growth in the experiment on A549/ATCC NSCLC was 53.2%; in the experiment on 786-0 renal it was 10.6%; in the experiment with COLO 205 colon it was 38.1%; in the experiment on DU-145 prostate it was 30.9%; in the experiment with K-562 leukemia it was 6.39% (active); in the experiment on MALME-3M melanoma it was 61.2%. Further, the growth in the experiment with MDA-MB-231 breast was 38.5%; with RXF 393 renal, 37.7%; in the experiment with SF-268 CNS it was 62.4%; in the experiment with SF-295 CNS, 48.9%; with SF-539 CNS, 14.5%; in the experiment on UACC-257 melanoma, 52%. The growth in the experiment with M14 melanoma is 7.59% (active).

Take `CCN1C(=O)N(CC)C2C1NN=c1s/c(=C\c3ccc(Br)cc3)c(=O)n12` (configuration not stated): the growth with NCI-H23 lung was 29.2%; in the experiment with NCI-H226 lung, 50.7%; with NCI-H322M lung, 45.5%; in the experiment with HOP-62 NSCLC, 23.8%; in the experiment with NCI-H460 lung it was 7.34% (active); in the experiment with NCI-H522 lung, -49.9% (active). The growth is 19.7% with A549/ATCC NSCLC; 23.6% with 786-0 renal; -34.6% (active) with COLO 205 colon; 6.46% (active) with DU-145 prostate; 4.55% (active) in the experiment on K-562 leukemia; 52.2% in the experiment on MALME-3M melanoma. The growth with MDA-MB-231 breast is 25.9%; with RXF 393 renal, 40.5%; with SF-268 CNS, 36.1%; in the experiment on SF-295 CNS it was 17.4%; in the experiment with SF-539 CNS, -5.08% (active); in the experiment with UACC-257 melanoma it was 23.5%. Further, in the experiment with M14 melanoma, the growth is 7.42% (active).

Regarding `C[C@@H]1CC2C3CCC4=CC(=O)C=C[C@]4(C)[C@@]3(Cl)[C@@H](O)C[C@]2(C)[C@@]1(OC(=O)c1ccco1)C(=O)CCl` (some centres not stated), the growth is 66.5% in the experiment on NCI-H23 lung; 62.8% with NCI-H226 lung; 74.3% in the experiment with NCI-H322M lung; 94.4% in the experiment on HOP-62 NSCLC; 62.1% in the experiment on NCI-H460 lung; 73.9% with NCI-H522 lung. Further, the growth with A549/ATCC NSCLC was 33.6%; in the experiment on 786-0 renal, 80.5%; in the experiment with COLO 205 colon, 111%; in the experiment with DU-145 prostate it was 79%; with K-562 leukemia it was 56.7%; with MALME-3M melanoma, 87.7%. Further, the growth in the experiment with MDA-MB-231 breast was 72.2%; with RXF 393 renal, 77.7%; in the experiment on SF-268 CNS, 53.7%; in the experiment on SF-295 CNS, 64.4%; with SF-539 CNS, 53%; in the experiment with UACC-257 melanoma, 96.4%. The growth in the experiment with M14 melanoma is 82%.

Regarding `Cc1ccc(NC(=O)c2cc(NCc3cc(O)ccc3O)ccc2O)cc1`, the growth was 92.9% with NCI-H23 lung; 95.4% with NCI-H226 lung; 101% in the experiment with NCI-H322M lung; 97.9% in the experiment with HOP-62 NSCLC; 102% in the experiment with NCI-H460 lung; -27.5% (active) in the experiment on NCI-H522 lung. For the same compound, the growth in the experiment on A549/ATCC NSCLC was 80.5%; in the experiment on 786-0 renal it was 101%; in the experiment on COLO 205 colon, 105%; in the experiment on DU-145 prostate it was 106%; with K-562 leukemia, 70.9%; in the experiment with MALME-3M melanoma, 97.9%. Moreover, the growth with MDA-MB-231 breast is 78.5%; in the experiment on RXF 393 renal it was 87.5%; in the experiment with SF-268 CNS, 83.5%; in the experiment on SF-295 CNS it was 116%; in the experiment on SF-539 CNS it was 84.3%; with UACC-257 melanoma, 78.9%. Also, the growth in the experiment with M14 melanoma is 107%.

In the case of `CS(=O)(=O)c1ccc(C(=O)N/N=C/c2ccc3c(c2)OCO3)cc1`, the growth in the experiment with NCI-H23 lung is 96.9%; with NCI-H226 lung, 91.1%; with NCI-H322M lung, 96.2%; with HOP-62 NSCLC it was 96.8%; in the experiment on NCI-H460 lung, 107%; in the experiment with NCI-H522 lung it was 86%. For the same compound, the growth with A549/ATCC NSCLC is 67.7%; with 786-0 renal, 102%; in the experiment on COLO 205 colon, 110%; in the experiment with DU-145 prostate, 108%; in the experiment with K-562 leukemia, 85.5%; in the experiment on MALME-3M melanoma it was 105%. Further, the growth is 107% in the experiment on MDA-MB-231 breast; 120% in the experiment with RXF 393 renal; 104% in the experiment on SF-268 CNS; 101% in the experiment on SF-295 CNS; 105% in the experiment with SF-539 CNS; 59.1% in the experiment on UACC-257 melanoma. Moreover, the growth in the experiment on M14 melanoma is 106%.

Regarding `COc1cc(/C=C\c2cc(/C=C\c3ccc(O)c(OC)c3)n(C(=O)Nc3ccc(C(F)(F)F)cc3)n2)ccc1O`, the growth with NCI-H23 lung was 51.3%; in the experiment on NCI-H226 lung it was 82.7%; in the experiment on NCI-H322M lung, 82.7%; with HOP-62 NSCLC it was 62.9%; in the experiment with NCI-H460 lung, 18.3%; in the experiment on NCI-H522 lung it was 7.32% (active). Moreover, the growth in the experiment on A549/ATCC NSCLC is 43%; in the experiment with 786-0 renal it was 20.1%; in the experiment on COLO 205 colon, 51.3%; with DU-145 prostate, 47.6%; in the experiment with K-562 leukemia, 9.45% (active); in the experiment with MALME-3M melanoma, 52.3%. Further, the growth was 54.8% in the experiment on MDA-MB-231 breast; 22.7% in the experiment on RXF 393 renal; 37.1% in the experiment with SF-268 CNS; 83.4% in the experiment on SF-295 CNS; 29% with SF-539 CNS; 25% with UACC-257 melanoma. Moreover, the growth in the experiment on M14 melanoma is 29.5%.

In the case of `CCOC(=O)Nc1ccc2nc(Sc3ccc(Cl)cc3)sc2c1`, the growth in the experiment on NCI-H23 lung is 54.2%; in the experiment with NCI-H226 lung, 58.8%; in the experiment on NCI-H322M lung, 44.6%; in the experiment on HOP-62 NSCLC, 35.1%; in the experiment on NCI-H460 lung, 25%; in the experiment with NCI-H522 lung, 28.3%. Besides, the growth with A549/ATCC NSCLC was 42.5%; in the experiment with 786-0 renal it was 49.5%; in the experiment on COLO 205 colon, -26.4% (active); in the experiment with DU-145 prostate, 35.8%; in the experiment on K-562 leukemia it was 21%; in the experiment with MALME-3M melanoma, 42%. For the same compound, the growth was 43.4% with MDA-MB-231 breast; 36.8% in the experiment with RXF 393 renal; 54.4% in the experiment on SF-268 CNS; 29.1% in the experiment with SF-295 CNS; 5.63% (active) in the experiment with SF-539 CNS; 57.3% with UACC-257 melanoma. Also, in the experiment with M14 melanoma, the growth was 30%.
